Each structure is given as a SMILES string. Where “and” joins values, the source holds several entries; their conditions need not be identical. Equal values may be shown once. Results filed as inconclusive are left out. Where a call stands in place of a potency, no number is given. Some structures have more than one record in an assay (separate samples or runs), and their calls can disagree. Calls of active or inactive are those of the source. The call rests on the fitted dose curve; in most records, active means well fitted curve in the direction sought with a large enough effect in the repeat runs; inconclusive means weak or mixed curves; inactive means no such curve, though single readings can be large; an effect the other way counts as inactive or inconclusive.

This passage reports Potency, outcome and fluorescence, relative to Rose Bengal results from PubChem BioAssay (Tox21).

One assay is described as follows: qHTS assay for small molecule disruptors of the mitochondrial membrane potential (AID 720635). Further: potency means the concentration at half of the fitted maximal effect. Conditions: HepG2 mitochondrial membrane potential, Mito-MPS dye ratio; series mostly up to 83.2 µM. The procedure, abridged:
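HepG2 cells exposed to compound 1 hr at 37C, then Mito-MPS dye 30 min. Ratio read of aggregate (540/590 nm) versus monomer (490/535 nm) fluorescence.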
Background: In qHTS, concentration-response curves come from the screen itself.
`O=c1[nH]c(Cl)c(Cl)cc1Cl`: the Potency is 54.5 µM (active).

As to `Oc1cccc(Cl)c1Cl`, the Potency was 48.8 µM (active).

Take `CC1(C)[C@H](/C=C2\CCSC2=O)[C@@H]1C(=O)OCc1coc(Cc2ccccc2)c1`: the Potency is 21.7 µM (active).

For `C=CC(=O)[O][Sn]([CH2]CCC)([CH2]CCC)[CH2]CCC`, the Potency is 0.0863 µM (active).

Turning to `CCN(CC)C(=S)S`, the Potency is 2.98 µM (active) and inactive.

For `CO/N=C(\C(=O)OC)c1ccccc1CO/N=C(\C)c1cccc(C(F)(F)F)c1`, the Potency is 9.69 µM (active).

Take `CC[C@H](C)[C@H]1O[C@]2(C=C[C@@H]1C)C[C@@H]1C[C@@H](C/C=C(\C)[C@@H](O[C@H]3C[C@H](OC)[C@@H](O[C@H]4C[C@H](OC)[C@@H](NC)[C@H](C)O4)[C@H](C)O3)[C@@H](C)/C=C/C=C3\CO[C@@H]4[C@H](O)C(C)=C[C@@H](C(=O)O1)[C@]34O)O2`: the Potency was 6.86 µM (active).

In the case of `CCC(OC(C)=O)C(CC(C)NC)(c1ccccc1)c1ccccc1` (configuration not stated), the Potency is 49 µM (active).

For the molecule `COc1ccc2c3c1O[C@H]1[C@H](O)CC[C@H]4[C@@H](C2)N(C)CC[C@@]341`, the Potency entry was “inactive”.

As for `Nc1nc(N)c(N)c(N)n1`, the Potency is 8.68 µM (active).

Take `O=[N+]([O-])c1cc(C(F)(F)F)c(Cl)c([N+](=O)[O-])c1Nc1ncc(C(F)(F)F)cc1Cl`: the Potency was 0.243 µM (active).

For the molecule `CCN(CC)CCc1c[nH]c2ccccc12`, the Potency entry was “inactive”.

`Brc1cccc(-c2ccccc2)c1`: the Potency was 0.436 µM (active).

For the molecule `S=C=Nc1ccccc1`, the Potency was 28.2 µM (active).

In the case of `COP(=O)(OC)Oc1ccc([N+](=O)[O-])cc1`, the Potency entry was “inactive”.

Turning to `Cc1c([N+](=O)[O-])c(C)c([N+](=O)[O-])c(C(C)(C)C)c1[N+](=O)[O-]`, the Potency is 15.4 µM (active).

Regarding `CC1CN1` (configuration not stated), the Potency entry is “inactive”.

`CC(=O)[O][Sn]([c]1ccccc1)([c]1ccccc1)[c]1ccccc1`: the Potency is 0.077 µM (active).

In the case of `COP(=S)(OC)Oc1nc(Cl)c(Cl)cc1Cl`, the Potency is 48.5 µM (active).

As for `CCCCCCCCCCCCCCn1cc[n+](C)c1`, the Potency is 10.7 µM (active) and 34.3 µM (active).

Consider `CCCCc1ccccc1`, for which the Potency entry is “inactive”.

For `BrCCCBr`, the Potency entry is “inactive”.

With `c1cc[n+]2c(c1)-c1cccc[n+]1CC2`, the Potency result is “inactive”.

As for `ClC1=C(Cl)[C@]2(Cl)[C@H]3[C@H]([C@@H]4C=C[C@H]3C4)[C@@]1(Cl)C2(Cl)Cl`, the Potency is 30.6 µM (active) and 17.2 µM (active).

Take `COc1cnc(OC)n2nc(NS(=O)(=O)c3c(OCC(F)F)cccc3C(F)(F)F)nc12`: the Potency entry was “inactive”.

Take `COc1ccc2[nH]cc(CCN(C(C)C)C(C)C)c2c1`: the Potency entry was “inactive”.

As to `CN(C)C(=S)SSC(=S)N(C)C`, the Potency is 335 nM (active) and 30.2 µM (active) and 54.5 nM (active).

With `CN1C(=O)[C@@H](NC(=O)c2cc3ccccc3[nH]2)N=C(c2ccccc2)c2ccccc21`, the Potency was 10.6 µM (active).

Turning to `COP(=S)(NC(C)C)Oc1ccc(C)cc1[N+](=O)[O-]` (configuration not stated), the Potency was 24.3 µM (active).

Take `CC(Cc1ccc(OCC(=O)O)cc1)NCC(O)c1csc(C(F)(F)F)n1` (configuration not stated): the Potency entry is “inactive”.

In the case of `c1ccc(N=NNc2ccccc2)cc1`, the Potency was 7.1 µM (active) and 5.45 µM (active).

For the molecule `N#CC(C#N)=NNc1cccc(Cl)c1`, the Potency was 0.109 µM (active).

Turning to `CC(O)C(=O)[O][Hg][c]1ccccc1` (configuration not stated), the Potency is 2.73 µM (active).

With `COC(=O)C(C)N(C(=O)c1ccco1)c1c(C)cccc1C` (configuration not stated), the Potency entry is “inactive”.

Another assay can be described thus: qHTS assay to test for compound auto fluorescence at 590 nm (red) in HepG2 cells (AID 720674). Conditions: HepG2 autofluorescence, red 540/590 nm, 1 h; series mostly up to 91.3 µM. The procedure, abridged: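 Seeding: 2,000 HepG2 cells/well, MEM/10% FBS, overnight 37 C. Dosing: compound vs DMSO. Incubation: 1 hr, 37 C, 5% CO2. Read: fluorescence 540 ex/590 em, Rose Bengal sodium as red reference.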
Regarding `O=c1[nH]c(Cl)c(Cl)cc1Cl`, the molecule was called inactive.

Take `Oc1cccc(Cl)c1Cl`: the call was inactive.

On to `CC1(C)[C@H](/C=C2\CCSC2=O)[C@@H]1C(=O)OCc1coc(Cc2ccccc2)c1`, for which the outcome was inactive.

As to `C=CC(=O)[O][Sn]([CH2]CCC)([CH2]CCC)[CH2]CCC`, the molecule was called inactive.

Turning to `CCN(CC)C(=S)S`, the molecule was classed as inactive.

Consider `Fc1ccc(C(OCCN2CCN(CCCc3ccccc3)CC2)c2ccc(F)cc2)cc1`, for which the call was inactive.

Consider `CO/N=C(\C(=O)OC)c1ccccc1CO/N=C(\C)c1cccc(C(F)(F)F)c1`, for which the molecule was called inactive.

In the case of `CC[C@H](C)[C@H]1O[C@]2(C=C[C@@H]1C)C[C@@H]1C[C@@H](C/C=C(\C)[C@@H](O[C@H]3C[C@H](OC)[C@@H](O[C@H]4C[C@H](OC)[C@@H](NC)[C@H](C)O4)[C@H](C)O3)[C@@H](C)/C=C/C=C3\CO[C@@H]4[C@H](O)C(C)=C[C@@H](C(=O)O1)[C@]34O)O2`, the call was inactive.

As for `CCC(OC(C)=O)C(CC(C)NC)(c1ccccc1)c1ccccc1` (configuration not stated), the molecule was called inactive.

Take `COc1ccc2c3c1O[C@H]1[C@H](O)CC[C@H]4[C@@H](C2)N(C)CC[C@@]341`: the outcome was inactive.

As to `Nc1nc(N)c(N)c(N)n1`, the molecule was classed as inactive.

Consider `O=[N+]([O-])c1cc(C(F)(F)F)c(Cl)c([N+](=O)[O-])c1Nc1ncc(C(F)(F)F)cc1Cl`, for which the call was inactive.

For `CCN(CC)CCc1c[nH]c2ccccc12`, the outcome was inactive.

With `Brc1cccc(-c2ccccc2)c1`, the result was inactive.

Regarding `S=C=Nc1ccccc1`, the result was inactive.

As to `COP(=O)(OC)Oc1ccc([N+](=O)[O-])cc1`, the outcome was inactive.

As for `Cc1c([N+](=O)[O-])c(C)c([N+](=O)[O-])c(C(C)(C)C)c1[N+](=O)[O-]`, the call was inactive.

Turning to `CC1CN1` (configuration not stated), the molecule was called inactive.

With `CC(=O)[O][Sn]([c]1ccccc1)([c]1ccccc1)[c]1ccccc1`, the outcome was inactive.

Consider `COP(=S)(OC)Oc1nc(Cl)c(Cl)cc1Cl`, for which the call was inactive.

As for `CCCCCCCCCCCCCCn1cc[n+](C)c1`, the molecule was called inactive.

On to `CCCCc1ccccc1`, for which the outcome was inactive.

As to `BrCCCBr`, the result was inactive.

In the case of `c1cc[n+]2c(c1)-c1cccc[n+]1CC2`, the molecule was called inactive.

With `[O-][Cl+3]([O-])([O-])O`, the molecule was called inactive.

As for `COc1c2c(cc3c1OCO3)CCN(C)C2`, the fluorescence, relative to Rose Bengal was 0.142% [at 18.6 µM] (inactive).

As to `ClC1=C(Cl)[C@]2(Cl)[C@H]3[C@H]([C@@H]4C=C[C@H]3C4)[C@@]1(Cl)C2(Cl)Cl`, the molecule was classed as inactive.

In the case of `COc1cnc(OC)n2nc(NS(=O)(=O)c3c(OCC(F)F)cccc3C(F)(F)F)nc12`, the outcome was inactive.

`COc1ccc2[nH]cc(CCN(C(C)C)C(C)C)c2c1`: the call was inactive.

In the case of `CN(C)C(=S)SSC(=S)N(C)C`, the molecule was called inactive.

Regarding `CN1C(=O)[C@@H](NC(=O)c2cc3ccccc3[nH]2)N=C(c2ccccc2)c2ccccc21`, the molecule was classed as inactive.

`COP(=S)(NC(C)C)Oc1ccc(C)cc1[N+](=O)[O-]` (configuration not stated): the call was inactive.

Consider `CC(Cc1ccc(OCC(=O)O)cc1)NCC(O)c1csc(C(F)(F)F)n1` (configuration not stated), for which the outcome was inactive.

Regarding `c1ccc(N=NNc2ccccc2)cc1`, the result was inactive.

`N#CC(C#N)=NNc1cccc(Cl)c1`: the molecule was classed as inactive.

Take `CC(O)C(=O)[O][Hg][c]1ccccc1` (configuration not stated): the molecule was classed as inactive.

`COC(=O)C(C)N(C(=O)c1ccco1)c1c(C)cccc1C` (configuration not stated): the molecule was called inactive.

`CCCCC(CC)COC(=O)OOC(C)(C)C` (configuration not stated): the molecule was called inactive.
